Assay results published in PubChem BioAssay (NCI).
Compounds without any hit were thinned out: in the full panel of roughly 79,000, 15% have a hit. Values without a mark were called inactive. Calls of active or inactive are those of the source. No stated cut-off is given here; in the data, active means growth inhibition above about 70%; inactive means the rest. Where a SMILES comes first, the peptide text is derived from it. [ ]: non-standard residue; d: D form. The star is where a group is joined. Hyp = O=C(O)[CH]1C[CH](O)CN1; Cbz = O=C(OCc1ccccc1)*

test: NCI Yeast Anticancer Drug Screen. Data for the bub3 strain (AID 167); conditions: S. cerevisiae bub3 mutant strain, at 50.0 µM, active compounds read high
Summary of the method: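 In this screen, a yeast mutant lacking normal mitotic checkpoint function is challenged with compound. Relative growth versus vehicle gives the inhibition value.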

Compound | growth inhibition [%]
CC(=O)C1=C(C)N2C(=NC3=C(CCc4ccccc43)C2c2ccc(F)cc2)S1 (stereo not drawn) | -21.8
Cn1c(=O)c2c(nc(Cl)n2Cc2ccccc2)n(C)c1=O | 0.8
Cc1ccc(S(=O)OCC23CC4CC(CC(C4)C2)C3)cc1 (stereo not drawn) | -5.55
CCCNC(=O)/C=C/C(=O)NCCC | -6

test: NCI Yeast Anticancer Drug Screen. Data for the mlh1 rad18 strain (AID 175); conditions: S. cerevisiae mlh1 rad18 strain growth inhibition; at 50.0 µM; active compounds read high
Summary of the method: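 Read-out is yeast growth inhibition, calculated against vehicle-only controls. The compound was applied to a strain engineered with DNA damage repair alterations.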

Compound | growth inhibition
CN1CCCNCCN(CCc2ccccn2)CCCN(C)CC1 | 6.65%
CC(C)(c1ccc(O)c([N+](=O)[O-])c1)c1ccc(O)c([N+](=O)[O-])c1 | 7.2%
CCOC(=O)C(NC(=O)C(CCCCNP(=O)(OCC)OCC)NC(=O)C(C)NC(C)=O)C(C)C (stereo not drawn) | 3.75%
CC(=O)Nc1cc(C)cc(Br)c1 | -9.55%
O=C(O)COc1ccccc1OCC(=O)O | 1.2%
CC(=O)CC(C)(C)c1cc(CC(C)(C)C(N)=O)on1 | 17.2%
CCOC(=O)C(C#N)=C1c2ccccc2Oc2ccccc21 | -1.15%
CN1NC(c2ccc(Cl)cc2)=C(C#N)C(=O)CC1c1ccccc1 (stereo not drawn) | 2.35%
CN(C)c1nc(N(C)C)c2cnn(C)c2n1 | -29.8%
Cc1ccc(Nc2nc(C)c(C(=O)C/C(=N/NC(N)=S)C(=O)Nc3cc(Cl)cc(Cl)c3)s2)cc1 | -27.8%
OCn1c2ccccc2c2ccccc21 | 19.8%
CCCCn1cc(C(=O)O)c(=O)c2c3sccc3ccc21 | -26.1%
CCOC(=O)C1CN(C2CCCCC2)CCC1=O (stereo not drawn) | -24.4%
O=C1/C(=C/c2cccs2)CCc2ccccc21 | 31.9%
CCOC(=O)c1ccccc1[N+](=O)[O-] | 18.2%
O=C1OCCC2(CCN(Cc3ccccc3)CC2)O1 | 24.3%
CCCCC1CCC(C(=O)O)=NC1 (stereo not drawn) | -11.4%
CC(C(=O)O)C1(O)CCCCC1 (stereo not drawn) | -8.4%
COc1ccc2c(c1)CCC1C(=O)NN=C21 (stereo not drawn) | -8%
CC(=O)N1OCCc2ccccc21 | -1.45%

Compound | growth inhibition
NC(=O)CNC(=O)C1CC(O)CN1C(=O)C1CCCN1C(=O)OCc1ccccc1 (stereo not drawn) (Cbz-Pro-[Hyp]-Gly-NH2; configuration not given here) | 2.2%
CCCc1c(O)ccc(C)c1C | 32.4%
c1ccc(C(c2ccccc2)c2cc(-c3cc(C(c4ccccc4)c4ccccc4)[nH]n3)n[nH]2)cc1 | 6.25%
O=C(O)CSC(=S)c1ccccc1 | -12.9%
Cn1c(=N)n(CC(=O)NC23CC4CC(CC(C4)C2)C3)c2ccccc21 | -11.6%
O=C1C(N=Nc2ccc(S(=O)(=O)Nc3ccccn3)cc2)C(=O)N(c2ccccc2)C(=S)N1c1ccccc1 | 23.6%
O=C(O)C(O)(O)C(O)(O)C(=O)O | -10.4%
CCCCCCCCCCCCCCCCCCS | -5.7%
O=c1[nH]cc(COCC(O)CO)c(=O)[nH]1 (stereo not drawn) | -23.7%
Cc1c2c(cc3c1[nH]c1ccccc13)C(=O)c1ccccc1C2=O | 83.3% (active)
Cc1ccc(Cl)cc1NC(=O)C(Br)C(Br)C(=O)O (stereo not drawn) | 98.8% (active)
Cc1ccc(S(=O)(=O)/N=C/C=P(c2ccccc2)(c2ccccc2)c2ccccc2)cc1 | -3.65%
COc1ccc(C=Nc2ccc([N+](=O)[O-])cc2O)cc1 | 1.6%
O=C1C=C(Sc2ccccc2)c2nccc3c2c1nc1ccccc13 | 30%
O=C(C[n+]1ccccc1)NNC(=O)/C(=C/c1ccc2c(c1)OCO2)NC(=O)c1ccccc1 | 10.1%
CC(=O)C1=C(C)N2C(=NC3=C(CCc4ccccc43)C2c2ccc(F)cc2)S1 (stereo not drawn) | -9.8%
Cn1c(=O)c2c(nc(Cl)n2Cc2ccccc2)n(C)c1=O | 21.4%
Cc1ccc(S(=O)OCC23CC4CC(CC(C4)C2)C3)cc1 (stereo not drawn) | -30.6%
CCCNC(=O)/C=C/C(=O)NCCC | 4.1%
